RXFP1 antagonist: qHTS Assay for Antagonists of the Relaxin Receptor RXFP1. HEK293-RXFP1, relaxin-stimulated cAMP HTRF, 30 min; stronger effect = lower value. activity change, negative = inhibition, % at 57.5 µM. actives 0.59% (n = 350,000). Relaxin receptor 1 (Homo sapiens), Q9HBX9;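 active = activity change of -60% or lower, but not beyond a set lower limit; inconclusive = change between -60% and -40%, or beyond the set limit; inactive = change above -40%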; note: % is set by controls: 0 for no effect and ±100 for the full control effect
PTHR1 agonist: qHTS for PTHR1 Agonists: Primary Screen; Parathyroid hormone/parathyroid hormone-related peptide receptor (Homo sapiens), Q03431; HEK293 GP2 PTHR1 cells, GloSensor cAMP luminescence, 1 h; Potency, µM (series often up to 115 µM), for inactives: at the top dose activation, hits mostly activators; actives 0.075% (n = 410,000); note: potency is the fitted concentration of half-maximal effect; nearly all actives have a fitted effect of over 55% in size
Target sequence (Q03431 whole entry, looked up): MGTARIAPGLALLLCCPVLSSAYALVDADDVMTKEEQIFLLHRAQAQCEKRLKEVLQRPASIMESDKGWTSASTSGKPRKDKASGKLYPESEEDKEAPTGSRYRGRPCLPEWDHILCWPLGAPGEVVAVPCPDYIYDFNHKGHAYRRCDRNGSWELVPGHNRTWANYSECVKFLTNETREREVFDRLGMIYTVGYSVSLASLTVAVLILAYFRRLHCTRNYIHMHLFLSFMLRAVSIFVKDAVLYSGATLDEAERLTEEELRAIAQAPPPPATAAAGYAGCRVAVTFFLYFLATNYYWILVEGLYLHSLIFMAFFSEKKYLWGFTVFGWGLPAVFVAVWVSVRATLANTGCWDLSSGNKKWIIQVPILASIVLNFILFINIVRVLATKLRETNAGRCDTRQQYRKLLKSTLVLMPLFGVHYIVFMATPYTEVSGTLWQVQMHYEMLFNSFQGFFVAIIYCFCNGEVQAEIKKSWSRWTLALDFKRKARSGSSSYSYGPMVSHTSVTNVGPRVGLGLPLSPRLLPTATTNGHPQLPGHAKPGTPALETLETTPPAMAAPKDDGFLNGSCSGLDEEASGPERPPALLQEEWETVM
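HEK-293-derived GP2 cells expressing PTHR1 and a GloSensor cAMP reporter, 3,000/well, plated overnight, given luciferin plus IBMX (each 0.5 mM as added) for 1 h at 37 °C, then compound for 1 h at 37 °C. Luminescence was read after 15 min at room temperature.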
gsp antagonist: qHTS for Antagonists of gsp, the Etiologic Mutation Responsible for Fibrous Dysplasia/McCune-Albright Syndrome: qHTS | gsp-mutant cells, cAMP HTRF, 30 min | Potency, µM (series often up to 76.9 µM), without a hit: at the top dose activity change, negative = inhibition, usual class: inhibitors | actives 0.4% (n = 340,000) | AID 624288, 2012; calls by dose curve; cell line not stated here;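 note: intracellular cAMP measured with PDE inhibitor Ro 20-1724 present during compound exposure; potency is the fitted concentration of half-maximal effect; % is set by controls: 0 for no effect and ±100 for the full control effect; nearly all actives have a fitted effect of over 65% in size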
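Cells in G418 medium, seeded 16-24 h, 37C; buffer exchange to DPBS + 1 mM CaCl2, 0.5 mM MgCl2, 0.05% BSA; cpds in DMSO + […] (300 uM stock), 30 min 37C; HTRF cAMP detection.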
RXFP1 agonist: qHTS Assay for Agonists of the Relaxin Receptor RXFP1 | Potency, µM (top dose mostly 57.5 µM), without a hit: at the top dose activation, actives largely listed as activators | actives 0.3% (n = 370,000) | HEK293T-RXFP1 cAMP TR-FRET, 30 min; response scale: percent of porcine relaxin response, buffer zero | AID 2676, 2010; note: potency is the fitted concentration of half-maximal effect; % is set by controls: 0 for no effect and ±100 for the full control effect; nearly all actives have a fitted effect of over 60% in size
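HEK293T cells stably expressing RXFP1 were pretreated with the PDE4 inhibitor Ro 20174, exposed to compounds for 30 min at 37C, lysed, and cAMP was read by TR-FRET. Data normalized to buffer (basal) and 29 nM porcine relaxin (100%).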
gsp ag: qHTS for Agonist of gsp, the Etiologic Mutation Responsible for Fibrous Dysplasia/McCune-Albright Syndrome: qHTS; gsp mutant cells, cAMP HTRF, 30 min; Potency, µM (series often up to 76.9 µM), for the others: at the top dose activation (cAMP increase), usual class: activators; actives 0.13% (n = 340,000); active = well fitted activation curve with a large enough effect; inconclusive = small, poorly fitted or top-dose-only effect, or another doubt; inactive = no such curve, though single readings can be large or run the other way; cell line not stated here;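 note: phosphodiesterase inhibitor Ro 20-1724 added with compounds to block cAMP breakdown; potency is the fitted concentration of half-maximal effect; nearly all actives have a fitted effect of over 60% in size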
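Cells in DMEM/10% FBS with G418 were pretreated with compounds in DMSO plus […] (300 uM stock) for 30 min at 37C. cAMP was measured by HTRF (cAMP-d2 plus anti-cAMP antibody-K) after 30 min at room temperature.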
* = called active by the depositor; i = inactive; ? = inconclusive; . = not tested or not shown; ! = not confirmed by another sample; [ ] = dose if it differs, or a comment. Only some compounds are listed: those with a hit (about 1% of all), similar ones and a draw of the others. Unless noted, calls come from the whole dose curve; as a rule, active = well fitted curve in the direction sought with a large enough effect; inconclusive = small, poorly fitted or top-dose-only effect, or another doubt; inactive = no such curve, though single readings can be large; an effect the other way counts as inactive or inconclusive.

SMILES	RXFP1 antagonist	PTHR1 agonist	gsp antagonist	RXFP1 agonist	gsp ag
CC(C)COc1ccc(C(=O)N2CCC(c3nc4ccccc4s3)CC2)cc1	-25	-50%	.	0%	.
CN1CCc2c(sc(NC(=O)CSc3ccc(F)cc3)c2-c2nc3ccccc3s2)C1	-96*	5%	.	-30%	.
CCc1ccccc1NC(=O)Cn1c(C(=O)OC)cc2oc(C)cc21	7	-9%	.	-1%	.
Cc1ccn2c(Nc3ccc4c(c3)OCCO4)c(-c3ccc(C)o3)nc2c1	17	-23%	.	15%	.
O=C(Nc1ccc(F)cc1)c1ccc2c(c1)NC(=O)c1ccccc1S2	4	-37%	.	?	.
O=C(NCCOC(=O)c1ccc(Cl)c(S(=O)(=O)N2CCCCC2)c1)c1ccncc1	-3	19%	40µM*	1%	15%
COc1cc(OC)c(N(C)C(=O)c2cn(C3CCCC3)c(=O)c3c2c2ccccc2n3C)cc1Cl	-31	-17%	.	0%	.
CC(C)(C)CC(C)(C)c1ccc(O)c(CN2CCN(CCC#N)CC2)c1	-26	0%[57.5 µM]	12%	1%	17%
COCCN(CCOC)c1nc(-c2ccc(C)cc2)nc2ccccc12	?	-25%	28µM*	3%	-16%
CCOC(=O)COc1cc(OCC(=O)OCC)c2c3c(c(=O)oc2c1)CCCC3	16	-18%	?	-2%	11µM*
COC(=O)Cn1c(CN2CCN(C(=O)c3ccco3)CC2)nc2c1c(=O)n(C)c(=O)n2C	15	?	-5%	18%	?
O=C(CCCn1c(=O)c2ccccc2n(Cc2cccc(F)c2)c1=O)NCc1ccccc1Cl	.	-5%	.	?	.
CCOCCCn1c(SCC(=O)Nc2ccccc2Cl)nc2c(oc3ccccc32)c1=O	.	i	.	0%	.
CCC(=O)Oc1ccc(C/C(=N\O)c2ccc(O)cc2O)o1	-60*	i	5.6µM*	-1%	-20%
Cc1ccc(C(=O)NC(=S)Nc2ccc(-c3cc4ccccc4oc3=O)cc2)c(C)c1	6	-10%[57.5 µM]	7%	2%	20µM*
CC1=Nc2ccccc2/C1=C/c1c(N)n2c(S(=O)(=O)C(C)C)nsc2nc1=O	-18	-31%	?	0%	-1%[15.4 µM]
CN1CCCCCC1=Nc1ccc([N+](=O)[O-])cc1	17	-11%	8%	.	8%[15.4 µM]
CCCn1c(CN2CCCCC2C)nc2c1c(=O)n(C)c(=O)n2C (centres undefined)	-6	i	8%	3%	-74%
CSc1oc(-c2ccc(F)cc2)nc1S(=O)(=O)c1ccccc1	2	-16%	12%	2%	-12%
COc1ccc(C(C)=O)cc1Cn1c(=O)cc(C)[nH]c1=O	1	i	1%	2%	-1%
CCCc1oc(C(=O)O)cc1CN	-10	18µM*	8%	0%	16%
c1ccc2c(c1)OC(CCCN1CCCCC1)c1ccccc1S2 (centres undefined)	?	i	21%	2%	-6%
Cc1cccc(NC(=O)CSc2nc3c(sc4ccccc43)c(=O)n2CCCC(=O)NC2CCCC2)c1	10	i	.	16%	.
N#CC1=C2SCN(Cc3ccccc3)CN2C(=O)CC1c1cccs1 (centres undefined)	7	i	6%	25µM*	?
CC(=O)N1CCN(c2ccc(O)cc2)CC1	4	.	.	.	.
SMILES	RXFP1 antagonist	PTHR1 agonist	gsp antagonist	RXFP1 agonist	gsp ag
CC(=O)/C=C1/C(=O)Nc2ccccc21	-73*	-26%	-27%	-1%	-5%
Cc1sc2ncnc(N3CCC(C(=O)NNC(=O)COc4cccc(C(F)(F)F)c4)CC3)c2c1C	-31	-39%	50µM*	2%	28%
COC(=O)C(C)(C)ONC(=O)Nc1ccccc1Cl	-65*	i	-4%	0%	-2%
CC1=NOC(=O)/C1=C\c1ccc(-c2ccccc2Br)o1	-9	-39%	8%	18µM*	16µM*
CCO[C@H]1OC(C(=O)N2CCN(Cc3ccc4c(c3)OCO4)CC2)=C[C@@H](C(C)(C)C)[C@@H]1CCCO	.	-20%	7.9µM*	3%	.
C=Cc1ccc(CSc2nc(-c3ccc(OC)cc3)nc3c2Cc2c(CO)cnc(C)c2O3)cc1	-20	i	.	2%	.
COc1ccc(N2C(=O)CS(=O)(=O)C23C(=O)N(Cc2ccc(F)cc2)c2ccc(C)cc23)cc1 (centres undefined)	.	-7%	.	-2%	.
CCOC(=O)N1CCC(n2c(=O)[nH]c3cc(Cl)ccc32)CC1	-20	.	.	.	.
O=C(NCc1ccc(F)cc1)C1CCN(S(=O)(=O)c2ccc3c(c2)CCCN3C(=O)C2CCC2)CC1	-10	-16%	.	0%	.
CC1=CC2C(C(O)CC3(C)C2CC(C)C32OCOC23COCO3)C2(C)C/C(=C\O)C(=O)C=C12 (centres undefined)	-76*	-54%	?	.	-12%
CC(C)NC(=O)C1CCN(C(=O)c2cc3sccc3n2Cc2ccc(F)cc2)CC1	-10	-33%[57.5 µM]	32µM*	1%	2%
CS(=O)(=O)c1ncc(Cl)c(C(=O)Nc2ccc(OC(F)F)cc2)n1	-82*	-65%	-21%	12%	-2%
Cc1c(C(=O)N2CCOCC2)sc(NC(=O)c2ccc([N+](=O)[O-])cc2)c1C#N	3	-52%	35µM*	-5%	19%[15.4 µM]
CCOc1ccccc1NC(=O)C(CC(C)C)NS(=O)(=O)c1ccc2c(c1)CCN2C(C)=O (centres undefined)	-4	-3%	.	2%	.
CCOC(=O)c1ccc(NC(=O)/C=C/c2cccs2)cc1	-102*	-21%	?	0%	?
Cc1ccc2c(=O)n3c(nc2c1)C(C)NC(=O)c1cccnc1-3 (centres undefined)	3	i	.	.	32µM*
COc1ccc(NC(=O)c2ccc(-c3ccc([N+](=O)[O-])cc3)o2)cc1OC	-17	-94%	35µM*	6%	8%
COCCCNC(=O)/C(C#N)=c1\s/c(=C\c2ccccc2OC(F)F)c(=O)n1CCCOC	-3	i	-1%	0%	3%[15.4 µM]
NC(=O)c1c(NC(=O)C2COc3ccccc3O2)sc2c1CCN(Cc1ccccc1)C2 (centres undefined)	-97*	-38%	i	6%	-16%[15.4 µM]

Screening data: PubChem BioAssay, National Center for Advancing Translational Sciences (NCATS)
